# Hits are enriched below; roughly 3.2% of the tested compounds scored in any of these assays.
# GDH-TPI counter-1 = inhibits GDH-TPI coupling enzymes, artifact for Mtb FBA screen | GDH-TPI coupled enzyme counterscreen, NADH absorbance | hit rate 1.2% among 360,000 | AID 588335 | inhibition, % at 4.8 µM; in the data active means inhibition above about 30%;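 further: 0% = DMSO wells and 100% = wells lacking the enzyme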
# PrPC TRFRET = cell surface PrPC inhibition, primary TR-FRET screen. TR-FRET read-out. inhibition, % at 13.8 µM. hit rate 0.43% among 370,000. AID 720596; in the data active means inhibition above about 24%; further: 0% = median of the test wells and 100% = reference compound wells
# Mtb FBA inh = inhibitors of M. tuberculosis fructose-bisphosphate aldolase | P9WQA3 | purified M. tuberculosis FBA, fluorescence read-out | inhibition, % at 1 µM | hit rate 2.3% among 360,000 | AID 588726; in the data active means inhibition above about 27%;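 further: 0% = vehicle and 100% = reference inhibitor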
# TcdB inh = inhibitors of Clostridioides difficile toxin B glycohydrolase. P18177. TcdB glycohydrolase enzymatic assay, plate reader. inhibition, % at 9.99 µM. hit rate 0.24% among 350,000
# Target sequence (P18177 whole entry, looked up): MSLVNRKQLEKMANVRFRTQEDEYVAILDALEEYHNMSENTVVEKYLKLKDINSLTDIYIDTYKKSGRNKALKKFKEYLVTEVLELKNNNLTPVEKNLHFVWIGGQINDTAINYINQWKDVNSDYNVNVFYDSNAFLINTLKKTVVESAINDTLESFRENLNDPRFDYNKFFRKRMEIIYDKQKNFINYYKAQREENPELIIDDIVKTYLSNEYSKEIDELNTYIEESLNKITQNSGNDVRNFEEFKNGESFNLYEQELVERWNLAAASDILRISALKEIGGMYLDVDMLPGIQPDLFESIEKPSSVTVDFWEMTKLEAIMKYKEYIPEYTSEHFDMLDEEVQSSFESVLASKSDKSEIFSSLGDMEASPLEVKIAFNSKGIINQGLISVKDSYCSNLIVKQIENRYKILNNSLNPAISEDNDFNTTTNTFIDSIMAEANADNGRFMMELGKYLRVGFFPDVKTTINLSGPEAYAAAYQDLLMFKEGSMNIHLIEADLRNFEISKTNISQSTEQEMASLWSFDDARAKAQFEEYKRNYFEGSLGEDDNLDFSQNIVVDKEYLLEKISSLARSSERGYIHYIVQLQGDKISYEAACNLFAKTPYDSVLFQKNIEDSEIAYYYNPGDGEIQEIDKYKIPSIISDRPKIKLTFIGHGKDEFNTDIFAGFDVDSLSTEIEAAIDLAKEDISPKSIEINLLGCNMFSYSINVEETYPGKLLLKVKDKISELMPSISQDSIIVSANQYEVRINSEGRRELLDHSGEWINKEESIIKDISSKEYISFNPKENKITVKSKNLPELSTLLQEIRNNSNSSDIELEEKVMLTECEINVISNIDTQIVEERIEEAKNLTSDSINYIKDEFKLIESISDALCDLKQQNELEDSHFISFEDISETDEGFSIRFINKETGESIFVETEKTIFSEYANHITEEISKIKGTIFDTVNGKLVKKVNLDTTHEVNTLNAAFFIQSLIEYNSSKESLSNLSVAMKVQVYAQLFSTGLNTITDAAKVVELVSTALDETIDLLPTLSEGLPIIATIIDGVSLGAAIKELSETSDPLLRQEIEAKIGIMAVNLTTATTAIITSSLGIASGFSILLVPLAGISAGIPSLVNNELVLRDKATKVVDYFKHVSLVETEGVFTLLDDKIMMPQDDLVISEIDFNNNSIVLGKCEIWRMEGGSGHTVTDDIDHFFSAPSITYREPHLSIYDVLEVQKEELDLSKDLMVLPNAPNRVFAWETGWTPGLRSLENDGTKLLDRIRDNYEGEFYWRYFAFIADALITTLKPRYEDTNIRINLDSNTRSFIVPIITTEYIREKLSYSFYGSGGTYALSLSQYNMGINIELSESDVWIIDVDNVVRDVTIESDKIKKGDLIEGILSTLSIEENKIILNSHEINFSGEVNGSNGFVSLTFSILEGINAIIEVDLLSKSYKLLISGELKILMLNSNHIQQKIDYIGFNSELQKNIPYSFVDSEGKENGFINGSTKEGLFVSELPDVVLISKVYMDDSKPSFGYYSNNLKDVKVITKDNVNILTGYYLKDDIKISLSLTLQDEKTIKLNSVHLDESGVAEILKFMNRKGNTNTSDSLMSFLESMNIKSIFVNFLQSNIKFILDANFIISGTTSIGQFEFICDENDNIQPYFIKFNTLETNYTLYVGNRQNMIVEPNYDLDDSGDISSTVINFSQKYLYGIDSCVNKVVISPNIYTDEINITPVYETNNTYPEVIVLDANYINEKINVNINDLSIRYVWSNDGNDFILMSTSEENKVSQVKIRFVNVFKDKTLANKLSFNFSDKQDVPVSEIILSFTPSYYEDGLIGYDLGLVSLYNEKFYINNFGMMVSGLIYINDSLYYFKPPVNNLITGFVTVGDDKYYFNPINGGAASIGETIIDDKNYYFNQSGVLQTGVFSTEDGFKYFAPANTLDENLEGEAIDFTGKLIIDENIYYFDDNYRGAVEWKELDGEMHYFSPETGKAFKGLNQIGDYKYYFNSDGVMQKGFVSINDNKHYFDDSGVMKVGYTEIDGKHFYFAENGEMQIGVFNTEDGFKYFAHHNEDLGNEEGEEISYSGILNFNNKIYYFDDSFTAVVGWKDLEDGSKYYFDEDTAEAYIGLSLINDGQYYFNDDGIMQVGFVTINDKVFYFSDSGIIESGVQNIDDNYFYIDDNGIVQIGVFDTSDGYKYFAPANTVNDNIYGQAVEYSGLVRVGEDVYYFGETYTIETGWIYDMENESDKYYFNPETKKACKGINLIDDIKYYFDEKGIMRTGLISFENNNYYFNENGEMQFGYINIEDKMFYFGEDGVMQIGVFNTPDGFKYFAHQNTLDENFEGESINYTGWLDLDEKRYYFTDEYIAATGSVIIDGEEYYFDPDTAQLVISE
# Yp Topo-I inh = blocks Yersinia pestis topoisomerase I activity; AID 504884; Y. pestis Topo-I cleavage product accumulation, plate reader; activity, % at 10 µM; hit rate 0.064% among 360,000; in the data active means activity above about 50%, passing the limit was not always enough
# Mtb FBA inh conf = confirmation of M. tuberculosis fructose-bisphosphate aldolase inhibitors; shares compounds with Mtb FBA inh; purified M. tuberculosis FBA, fluorescence read-out; inhibition, % at 1 µM; hit rate 78% among 5,600; AID 651616; in the data active means inhibition above about 27%;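 further: 0% = vehicle wells and 100% = reference inhibitor wells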
# GDH-TPI counter-2 = GDH-TPI inhibition counter-screen for FBA inhibitors | shares compounds with Mtb FBA inh | GDH-TPI coupled enzyme counterscreen, fluorescence | inhibition, % at 1 µM | hit rate 81% among 5,600 | AID 652141
# Active calls of the source: *; · = no result given; + = active, no number. Unless noted, no stated cut-off is given here; in the data, active means inhibition above about 10%; inactive means the rest.
SMILES,GDH-TPI counter-1,PrPC TRFRET,Mtb FBA inh,TcdB inh,Yp Topo-I inh,others
FC(F)(F)c1cc(-c2ccco2)nc2ncnn12,17.4,-8.8,27.4*,-0.2,2.4,Mtb FBA inh conf=75.3*;GDH-TPI counter-2=56.5*
CCOC(=O)c1cnn(-c2ncnc3sc(C)c(C)c23)c1N,5.7,1.1,76.9*,·,2.1,Mtb FBA inh conf=84.1*;GDH-TPI counter-2=65.9*
CC(C)(C)c1cc(NCCCn2ccnc2)n2ncc(-c3ccc(Cl)cc3)c2n1,14.1,2.3,60.9*,·,-8.0,Mtb FBA inh conf=59.8*;GDH-TPI counter-2=41.1*
COc1ccc(-c2cc3ccccc3[nH]2)cc1,0.5,7.4,29.1*,-3.2,-18.1,Mtb FBA inh conf=73.7*;GDH-TPI counter-2=61.7*
CC1CCCC(C)N1NC(=S)Nc1ccc(OC(F)F)cc1 (stereo unspecified),8.5,-1.0,55.1*,·,-2.3,Mtb FBA inh conf=59.5*;GDH-TPI counter-2=52.8*
CC(C)NC(=O)N(C)C[C@@H]1OCCCC[C@H](C)Oc2ccc(NS(=O)(=O)c3cn(C)cn3)cc2C(=O)N([C@@H](C)CO)C[C@@H]1C,·,·,·,-1.7,·,
Cc1c(CCC(=O)O)c(=O)oc2cc3occ(C(C)(C)C)c3cc12,11.9,2.1,21.2,0.5,11.0,
COc1cc(Cn2c3ccc(NC(=S)NCc4ccc(C)cc4)cc3c(=O)n2C)ccc1F,6.2,8.1,37.6*,-0.5,12.8,Mtb FBA inh conf=180.0*;GDH-TPI counter-2=137.9*
CC1CC(=O)NN=C1c1cccs1 (stereo unspecified),9.3,7.9,-2.1,-0.8,-3.3,
COc1ccc2c3c([nH]c2c1)[C@@H](CO)N(C(=O)C1CCCC1)CC31CN(S(C)(=O)=O)C1,·,·,·,0.7,·,
O=C(O)CCN1C(=O)c2ccc(NC(=O)C(c3ccccc3)c3ccccc3)cc2C1=O,10.3,-7.2,35.8*,0.3,-1.0,Mtb FBA inh conf=-4.5;GDH-TPI counter-2=-5.9
Cc1cc2ncc(-c3cccs3)nc2cc1C,8.1,4.4,73.3*,1.7,-5.1,Mtb FBA inh conf=67.6*;GDH-TPI counter-2=58.1*
CO[C@@H]1CN(C)C(=O)c2ccc(NS(C)(=O)=O)cc2OC[C@@H](C)N(C(=O)C2CC2)C[C@@H]1C,·,·,·,0.3,·,
Cc1ccc2oc(-c3cccc(NC(=O)C4CCCO4)c3)nc2c1 (stereo unspecified),9.4,-0.9,50.9*,·,13.5,Mtb FBA inh conf=119.9*;GDH-TPI counter-2=97.9*
CC(=O)N(C)C[C@@H]1Oc2cc(C#Cc3ccc(F)cc3)ccc2S(=O)(=O)N([C@@H](C)CO)C[C@H]1C,·,·,·,-1.3,·,
CS(=O)(=O)NN1C(=O)c2ccccc2NC1c1cccc(O)c1 (stereo unspecified),8.3,-1.4,40.9*,0.3,-10.8,Mtb FBA inh conf=111.9*;GDH-TPI counter-2=81.0*
Cc1ccc(NC(=O)/C(C#N)=C/c2cccs2)c(C)c1,8.6,-9.0,-0.6,·,5.7,
O=C(COc1ccc2c3c(c(=O)oc2c1)CCC3)NC(Cc1ccc(Cl)cc1)C(=O)O (stereo unspecified),11.8,5.5,20.9,0.3,0.8,
O=C(O)c1ccccc1NCCO,6.6,4.4,47.5*,-0.2,1.4,Mtb FBA inh conf=138.2*;GDH-TPI counter-2=123.2*
Cc1ccn2c(NC(C)(C)C)c(-c3cccs3)nc2c1,-3.8,2.1,33.2*,-27.0,9.9,Mtb FBA inh conf=+;GDH-TPI counter-2=+
Nc1c(C(=O)NCc2ccco2)nnn1Cc1ccccc1,10.3,-4.2,-0.9,·,9.6,
CNC(=O)c1cc2c(ccc3ccccc32)o1,10.9,5.1,50.6*,1.3,6.7,Mtb FBA inh conf=127.5*;GDH-TPI counter-2=102.3*
CC1(C)Cc2c(C#N)c(NCCO)nc(-c3ccco3)c2CO1,14.1,6.1,59.3*,0.9,-3.4,Mtb FBA inh conf=31.9*;GDH-TPI counter-2=20.0*
CC(C)CNC(=O)COC(=O)c1cc(Cl)cc(Cl)c1N,-1.0,5.9,78.2*,0.3,-3.7,Mtb FBA inh conf=+;GDH-TPI counter-2=+
COc1ccc(-c2ccc3c(c2)CN(C(=O)CCc2ccccc2)Cc2cnnn2-3)cc1,·,-2.2,63.3*,0.6,·,Mtb FBA inh conf=+;GDH-TPI counter-2=173.0*
SMILES,GDH-TPI counter-1,PrPC TRFRET,Mtb FBA inh,TcdB inh,Yp Topo-I inh,others
C=CCn1c(SCC(=O)Nc2sc(C)c(C)c2C(=O)OCC)nnc1-c1sc(N)nc1C,11.3,6.7,-0.6,·,1.0,
COc1ccc(-c2cc3ccccc3cn2)cc1,14.3,-6.3,9.9,1.2,27.2,
Cc1ccc(-c2cc(C(=O)NCc3ccccn3)c3ccccc3n2)cc1,20.4,-19.9,28.0*,·,-3.5,Mtb FBA inh conf=122.9*;GDH-TPI counter-2=115.8*
Cc1cccc(/C=C/c2onc(C)c2S(=O)(=O)N2CCC(C(=O)NC(C)(C)C)CC2)c1,-2.0,5.3,4.8,0.3,13.5,
C[C@H]1CN([C@@H](C)CO)C(=O)c2cccc(NC(=O)c3ccc(-c4nccs4)cc3)c2O[C@H]1CN(C)Cc1ccc(Cl)c(Cl)c1,·,·,·,-1.5,·,
COc1cccc(CNC(=S)Nc2ccc3c(c2)c(=O)n(C)n3Cc2ccc(F)cc2)c1,3.0,7.5,28.8*,0.6,22.6,Mtb FBA inh conf=129.8*;GDH-TPI counter-2=93.9*
C=CCOc1ccc(CNc2ccc3[nH]c(=O)[nH]c3c2)cc1OC,15.2,-9.5,85.1*,-1.0,-8.3,Mtb FBA inh conf=113.7*;GDH-TPI counter-2=88.0*
C[C@H](CO)N1C[C@H](C)[C@@H](CN(C)C(=O)C2CCCCC2)Oc2ncc(-c3cccc(F)c3)cc2C1=O,·,·,·,1.4,·,
COc1ccc(C2/C(=C(/O)c3ccccc3)C(=O)C(=O)N2c2ccccn2)cc1OC (stereo unspecified),5.1,-6.1,-2.2,-1.0,-8.2,
O=C1OCC2=C1C(c1ccc(F)cc1)c1cc3c(cc1N2)OCCO3 (stereo unspecified),36.6*,9.5,73.9*,0.0,4.8,Mtb FBA inh conf=+;GDH-TPI counter-2=137.4*
O=c1[nH]c(=O)n(CCC2=CCCCC2)c(O)c1C=NCc1cccnc1,3.5,15.6,-1.5,·,2.3,
COc1cccc(-c2nc3ccc(C(=O)NC(C)Cc4cccnc4)cc3o2)c1 (stereo unspecified),5.4,-1.9,43.2*,-1.1,29.8,Mtb FBA inh conf=64.5*;GDH-TPI counter-2=31.7*
C[C@@H]1CCCCO[C@@H](CN(C)Cc2ccc3c(c2)OCO3)[C@@H](C)CN([C@@H](C)CO)C(=O)c2cc(NC(=O)Nc3ccc(F)cc3)ccc2O1,·,·,·,-0.2,·,
CCCn1c(CCC(=O)O)ccc1-c1cccs1,9.9,-1.7,35.1*,·,4.8,Mtb FBA inh conf=98.0*;GDH-TPI counter-2=83.6*
O=C(CN1CCOCC1)NCC[C@@H]1CC[C@H](NC(=O)Nc2ccc(Cl)cc2)[C@@H](CO)O1,·,·,·,0.9,·,
N#C/C(=C(/O)CCCl)c1ccccn1,4.7,0.0,58.9*,·,-3.0,Mtb FBA inh conf=86.8*;GDH-TPI counter-2=54.7*
COC(=O)C1CCN(Cc2cc(=O)oc3cc(OC)ccc23)CC1,23.5,-0.6,22.1,·,-5.3,
CCOc1cc(/C=C2\C(=O)NC(=O)N(C)C2=O)cc([N+](=O)[O-])c1O,13.9,1.3,-9.4,-1.6,7.5,
COc1cccc2c1C(=O)c1c(O)c3c(c(O)c1C2=O)C[C@](O)(C(C)=O)C[C@H]3O[C@@H]1C[C@@H](N)[C@@H](O)[C@@H](C)O1,2.4,-28.4,-3.5,-24.5,-33.8,
Cc1ccc(S(=O)(=O)Nc2ccc3c(c2)C(=O)N([C@@H](C)CO)C[C@@H](C)[C@H](CN(C)S(C)(=O)=O)O3)cc1,·,·,·,0.8,·,
Cc1ccc2[nH]c3c(NCc4ccco4)ncnc3c2c1,9.6,7.5,42.3*,·,-18.2,Mtb FBA inh conf=-1.9;GDH-TPI counter-2=-7.1
Cc1cc(=O)n2c(ccc3ccccc32)c1C#N,-6.9,-5.9,-2.0,·,3.6,
COc1cc(N2N=C(c3ccccc3)CC2c2ccccc2)c(C=O)cc1C=O (stereo unspecified),19.6,2.2,-0.7,0.2,-3.0,

# Screens: PubChem BioAssay, several laboratories
